# Laboratory results from PubChem BioAssay (NCATS).
# Records with an inconclusive call do not appear. Entries that show only a call come without a potency. Unmarked numbers belong to inactive results. Activity calls are given as the source filed them. Calls come from the whole dose curve. Starred links: 1 amine or outer side, 2 acyl side, 3 side chain; linkers in the order of their positions; H or OH if unused. Positions of bridges follow the written chain, without caps; N, C: chain ends. Non-standard residues stand in square brackets, D forms with d. Residues, ends and D or L forms follow the SMILES beside them. ξ: configuration not given here. *: point of attachment. ΔAla(3-NHCONH2) = NC(=O)NC=C(N)C(=O)O; X1 = NC1=NCCC(C(N[*:1])C(=O)[*:2])N1; ξβ3hOrn = NCCCC(N)CC(=O)*; Dap = NC[CH](N)C(=O)O
# Columns and labels:
# [1] = Primary qHTS for inhibitors of SARS-S pseudo-typed particle cell entry (AID 1479145); note: nearly all actives have a fitted effect of over 45% in size
# [2] = Primary qHTS for Huh7 cytotoxicity: counterscreen for inhibitors of MERS-S pseudotyped particle cell entry (AID 1479147)
SMILES,Potency [1],Potency [2],outcome [1],"activity change, negative = cytotoxicity [2]"
CCCCOCCOCCOCc1cc2c(cc1CCC)OCO2,inactive,inactive,,
CN1C(CCl)Nc2cc(Cl)c(S(N)(=O)=O)cc2S1(=O)=O (stereo unspecified),inactive,inactive,,
C=C(CC)C(=O)c1ccc(OCC(=O)O)c(Cl)c1Cl,inactive,inactive,,
CCCN[C@H]1CCc2nc(N)sc2C1,inactive,inactive,,
CC(S)C(=O)NCC(=O)O (stereo unspecified),inactive,inactive,,
Cn1cc[nH]c1=S,inactive,inactive,,
COCCCOc1cc(C[C@@H](C[C@H](N)[C@@H](O)C[C@H](C(=O)NCC(C)(C)C(N)=O)C(C)C)C(C)C)ccc1OC,inactive,inactive,,
NC[C@H](O)c1ccc(O)c(O)c1,inactive,inactive,,
COC(=O)[C@H]1[C@H]2C[C@@H]3c4[nH]c5cc(OC)ccc5c4CCN3C[C@H]2C[C@@H](OC(=O)c2cc(OC)c(OC)c(OC)c2)[C@@H]1OC,inactive,inactive,,
CC(C)NCC(O)c1ccc(O)c(O)c1 (stereo unspecified),inactive,inactive,,
CCN(CC)CCCC(C)Nc1ccnc2cc(Cl)ccc12 (stereo unspecified),inactive,inactive,,
NCCCC(N)CC(=O)NCC1NC(=O)C(CO)NC(=O)C(N)CNC(=O)C(C2CCN=C(N)N2)NC(=O)C(=CNC(N)=O)NC1=O (stereo not drawn) (H-[Dap]S[Dap](ξβ3hOrn)[ΔAla(3-NHCONH2)][X1]; lactam 1-C; configuration not given here),,,inactive [at 0.573 µM],3.81% [at 0.573 µM]
O=C1Cc2cc(CCN3CCN(c4nsc5ccccc45)CC3)c(Cl)cc2N1,inactive,inactive,,
O=P(O)(O)C(O)(Cc1cccnc1)P(=O)(O)O,inactive,inactive,,
Cc1c(O)cccc1C(=O)N[C@@H](CSc1ccccc1)[C@H](O)CN1C[C@H]2CCCC[C@H]2C[C@H]1C(=O)NC(C)(C)C,inactive,inactive,,
CC[C@@H](CO)NCCN[C@@H](CC)CO,inactive,inactive,,
CCCc1nc2c(C)cc(-c3nc4ccccc4n3C)cc2n1Cc1ccc(-c2ccccc2C(=O)O)cc1,inactive,inactive,,
CNCCc1ccccn1,inactive,inactive,,
Cc1ccc(C)c(OCCCC(C)(C)C(=O)O)c1,inactive,inactive,,
CCOc1ccc2ccccc2c1C(=O)N[C@@H]1C(=O)N2[C@@H]1SC(C)(C)[C@@H]2C(=O)O,inactive,inactive,,
CO/N=C(\C(=O)N[C@@H]1C(=O)N2C(C(=O)O)=C(CSc3nc(=O)c(O)nn3C)CS[C@H]12)c1csc(N)n1,inactive,inactive,,
CCCN(CCC)S(=O)(=O)c1ccc(C(=O)O)cc1,inactive,inactive,,
CC(C)c1nc(CN(C)C(=O)N[C@H](C(=O)N[C@@H](Cc2ccccc2)C[C@H](O)[C@H](Cc2ccccc2)NC(=O)OCc2cncs2)C(C)C)cs1,inactive,inactive,,
